High-throughput results as filed in PubChem BioAssay.
Shown are actives, neighbours in structure and some others; about 2.5% of the full set was active somewhere.
NSD2 HMT inh: inhibitors of human histone methyltransferase NSD2; O96028; NSD2 peptide methylation, AlphaScreen, 120 min; inhibition, % at 12.5 µM; hit rate 0.54% among 310,000; in the data active means inhibition above about 50%
RAD52 anneal inh: RAD52 (human) annealing inhibition; P43351; recombinant RAD52 DNA annealing, FRET fluorescence; inhibition, % at 18.7 µM; hit rate 0.46% among 360,000; AID 651710;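 active means every replicate showing at least 50% inhibition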
CASP6 VEID inh: inhibitors of human caspase-6; AID 686996; P55212; purified caspase-6, Z-VEID-R110 cleavage fluorescence; inhibition, % at 12.5 µM; hit rate 0.53% among 350,000;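 active means mean inhibition across replicates at least about 35%, with every replicate also reaching that limit, limit read from the data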
rRNA inh HTS: inhibits bacterial ribosomal RNA function over humanized ribosomes | AID 720706 | hit rate 1.6% among 350,000 | E. coli WT GFP vs humanized-ribosome RFP mutants, fluorescence, 24 h; hits give low values; DMSO median 0, no signal -100 | GFP signal change (wild-type ribosome), % (no concentration beside the values);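 active means significant combined selectivity score with lowered wild-type GFP, culture density cut under 30%, mutant RFP and density less affected; inactive means any of these conditions unmet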
MLL AF4-AF9 inh: MLL-AF4/AF9 protein interaction inhibition. AlphaScreen, biotin-AF4 peptide binding to FLAG-AF9. inhibition, % at 10 µM. AID 651704. P42568. hit rate 0.47% among 350,000;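 active means every replicate reaching a set inhibition limit, whatever the replicate mean, cut at about 25% in these data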
A number is an active result; – = inactive; · = no result shown; + = active, no number; ! = not active in a repeat.

SMILES	NSD2 HMT inh	RAD52 anneal inh	CASP6 VEID inh	rRNA inh HTS	MLL AF4-AF9 inh
COc1ccccc1C(=O)NC(=S)N1CCc2ccccc21	–	–	–	-24.0	–
COc1ccc(Nc2ncnc3c2cnn3Cc2ccc(C)cc2)cc1	–	·	·	·	·
Brc1ccc(/C=N/n2cnnc2)s1	–	–	–	-51	·
CCCNC(=O)N1CC2(CN(Cc3ccncc3)C2)c2c(n(C)c3cc(OC)ccc23)[C@H]1CO	·	–	–	–	–
C/C=C/c1cnc2c(c1)C(=O)N([C@H](C)CO)C[C@H](C)[C@@H](CN(C)C(=O)C1CCC1)O2	·	·	·	–	·
Cc1noc(C)c1NC(=O)N(C)C[C@@H]1Oc2ncc(C3=CCCCC3)cc2C(=O)N([C@@H](C)CO)C[C@@H]1C	·	·	·	–	·
C[C@@H]1CN([C@@H](C)CO)C(=O)c2cccc(NC(=O)Nc3cccc4ccccc34)c2O[C@H]1CN(C)CC1CC1	·	–	37.9	–	–
COC(=O)c1cccc(C(=O)N2CCCC(C(=O)c3cccc(OC(C)C)c3)C2)c1 (centres undefined)	–	–	39.4	–	–
Cc1cc2oc(=O)cc(CSc3nc(N)cc(N)n3)c2cc1C(C)C	–	·	·	·	·
O=C(COn1nnc2ccc(S(=O)(=O)N3CCOCC3)cc21)Nc1c(F)c(F)c(F)c(F)c1F	–	–	–	-20	–
CCN1CCN(C(=O)c2cccc(S(=O)(=O)Nc3c(C)n(C)n(-c4ccccc4)c3=O)c2)CC1	–	·	·	·	·
C[C@@H]1CN([C@H](C)CO)C(=O)c2cc(NS(=O)(=O)c3ccc(F)cc3)ccc2O[C@@H](C)CCCCO[C@H]1CN(C)Cc1ccncc1	·	–	–	–	–
O=C1C(=Cc2cccs2)Oc2ccccc21	–	–	–	-19	–
COC(=O)c1ccccc1NC(=O)c1cc(-c2cccs2)on1	–	–	–	–	–
CN1c2ccccc2-c2nc3ccccc3n2C1c1ccccn1 (centres undefined)	–	·	·	·	·
COc1ccc(N=Nc2cc(OC)c(N)cc2OC)cc1	–	–	–	–	32
O=C(Cc1ccccc1)N[C@H]1C=C[C@@H](CC(=O)N2CCOCC2)O[C@@H]1CO	·	–	–	–	–
CCCC#Cc1cnc2c(c1)C(=O)N([C@H](C)CO)C[C@@H](C)[C@@H](CN(C)Cc1ccc(F)cc1)O2	·	–	–	–	–
CC[C@H]1CC=CC[C@H](C)Oc2ccccc2C(=O)N(C)[C@H](C(C)C)C(=O)N1 (mixture of isomers)	·	·	·	–	·
COC(=O)c1ccccc1NC(=O)c1cc(-c2ccco2)on1	–	–	66	–	–
O=C(Cc1ccc(NC(=O)C2CCCN(C(=O)CCc3ccccc3)C2)cc1)Nc1cccc(C(=O)N2CCCC2)c1 (centres undefined)	·	–	·	-15	–
O=C(C[C@H]1CC[C@H]2[C@@H](COC[C@@H](O)CN2Cc2ccc3c(c2)OCO3)O1)Nc1ccc(-c2ccccc2)cc1	·	·	·	–	·
COc1ccc(S(=O)(=O)N(Cc2cccnc2)Cc2cc3ccccc3[nH]c2=O)cc1	–	–	–	-28.9	–
COc1ccc(-c2nnc3sc(CN4C(=O)c5ccccc5C4=O)nn23)cc1	–	·	·	·	·
O=C(Nc1ccc(S(=O)(=O)Nc2nccs2)cc1)c1cnc(Cl)c(Cl)c1	–	–	–	-29	–
SMILES	NSD2 HMT inh	RAD52 anneal inh	CASP6 VEID inh	rRNA inh HTS	MLL AF4-AF9 inh
CN(Cc1ccccc1)C1=CC(=[N+]2CCCCC2)CC(C)(C)C1	–	–	–	-51	–
CCN(CC)CCN(C(=O)c1ccc2c(c1)OCCO2)c1nc2c(Cl)cccc2s1	–	–	–	-22	–
Cc1ccccc1NS(=O)(=O)c1nnc(NC(=O)c2ccccc2F)s1	·	–	–	–	–
Cc1noc(C)c1S(=O)(=O)Nc1ccc2c(c1)C(=O)N([C@H](C)CO)C[C@@H](C)[C@H](CN(C)C(=O)Nc1ccc(F)cc1)O2	·	·	·	–	·
CCOc1ccc(NC(=S)N2CCN(C/C=C/c3ccccc3)CC2)cc1	–	–	–	-28	–
COc1ccc(-c2nc(CN3CCCCC3c3nccn3C)c(C)o2)c(C)c1C (centres undefined)	·	–	–	-33	–
C#CCOCCOCCOCCNc1nc(N2CCN(C(=O)[C@H](CCCN=C(N)N)n3cc(C(N)[C@@H](C)CC)nn3)CC2)nc(N2CCN(C(=O)[C@H](CC(N)=O)n3cc([C@@H](N)C(C)C)nn3)CC2)n1 (some centres undefined)	·	–	–	–	·
O=S(=O)(NCC1CCCO1)c1ccc(-c2ccc(Cl)cc2)cc1 (centres undefined)	–	–	–	-25	–
O=C(N/N=C/c1ccccc1)C(=O)N/N=C/c1ccccc1	–	–	–	–	–
C[C@H]1CCCCO[C@@H](CN(C)Cc2ccc3c(c2)OCO3)[C@@H](C)CN([C@@H](C)CO)C(=O)c2cc(NS(=O)(=O)c3ccc(Cl)cc3)ccc2O1	·	55!	–	–	–
O=C(NCc1ccc(F)cc1)[C@@H]1[C@@H](CO)[C@@H]2Cn3c(cccc3=O)[C@H]1N2	·	–	–	–	–
CCC(=O)Nc1ccc2c(c1)C(=O)N(C)[C@@H]1CC[C@H](CC(=O)NCc3ccc(OC)cc3)O[C@H]1CO2	·	–	–	–	–
C[C@@H]1CN([C@H](C)CO)S(=O)(=O)c2ccc(C#Cc3ccc(F)cc3)cc2O[C@H]1CN(C)C(=O)CN(C)C	·	61	–	–	–
COc1ccc(C(=O)Nc2ccc3c(c2)OC[C@@H](C)NC[C@H](C)[C@H](OC)CN(C)C3=O)cc1	·	–	–	–	–
COC1=C(Nc2ccccc2)C(=O)c2ccccc2C1=O	75	·	·	·	·
COc1cnc(-c2ccccc2)c(-c2ccccc2)n1	–	–	–	-31.9	·
COC(=O)[C@@]1(C)[C@H]2C(=O)N(Cc3ccccc3)C(=O)[C@H]2[C@H]2CN=C(SCc3ccc(Cl)cc3)N21	·	–	–	-21	–
COC1=C(Nc2ccc(C)cc2)C(=O)c2ccccc2C1=O	78	–	–	–	37
CC1=NN(c2ccccc2)C(=O)/C1=C/c1cccs1	–	·	·	·	·
Cc1nc(-c2cccc(NC(=O)c3cccc(S(=O)(=O)N4CCCC4)c3)c2)cs1	–	–	–	-29	–
